Screening results from PubChem BioAssay.
GPR151 ag: activates the human receptor GPR151; PathHunter beta-arrestin GPR151 cells, luminescence; activation, % at 11.2 µM; 650,000 tested, 1% active; Q8TDV0; AID 1508602; in the data active = activation above about 4.9%;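 note: 0% = median of compound wells and 100% = cells with positive control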
MITF inh: inhibitors of human MITF. AlphaScreen MITF homodimerization, bead proximity signal. inhibition, % at 2.6 µM. 650,000 tested, 0.91% active; in the data active = inhibition above about 50%;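 note: 0% = vehicle wells with protein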
TEAD-YAP block: TEAD-YAP interaction inhibition; AID 1259422; HEK-TIYL cells, TEAD-Gal4/YAP UAS-luciferase luminescence; inhibition, % at 9.12 µM; 640,000 tested, 1.4% active; in the data active = inhibition above about 32%;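 note: 0% = median of test compound wells and 100% = reference inhibitor wells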
FBW7 act: human FBW7 E3 ligase activation, primary screen; normalized activity (activation), % at 26.1 µM; 650,000 tested, 0.13% active; AID 1259310; AlphaScreen FBW7–phospho-cyclin E peptide binding, activator screen; in the data active = normalized activity above about 1.9%;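 note: purified mutant Fbw7 with reduced substrate affinity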
Target sequence (Q969H0 whole entry, looked up): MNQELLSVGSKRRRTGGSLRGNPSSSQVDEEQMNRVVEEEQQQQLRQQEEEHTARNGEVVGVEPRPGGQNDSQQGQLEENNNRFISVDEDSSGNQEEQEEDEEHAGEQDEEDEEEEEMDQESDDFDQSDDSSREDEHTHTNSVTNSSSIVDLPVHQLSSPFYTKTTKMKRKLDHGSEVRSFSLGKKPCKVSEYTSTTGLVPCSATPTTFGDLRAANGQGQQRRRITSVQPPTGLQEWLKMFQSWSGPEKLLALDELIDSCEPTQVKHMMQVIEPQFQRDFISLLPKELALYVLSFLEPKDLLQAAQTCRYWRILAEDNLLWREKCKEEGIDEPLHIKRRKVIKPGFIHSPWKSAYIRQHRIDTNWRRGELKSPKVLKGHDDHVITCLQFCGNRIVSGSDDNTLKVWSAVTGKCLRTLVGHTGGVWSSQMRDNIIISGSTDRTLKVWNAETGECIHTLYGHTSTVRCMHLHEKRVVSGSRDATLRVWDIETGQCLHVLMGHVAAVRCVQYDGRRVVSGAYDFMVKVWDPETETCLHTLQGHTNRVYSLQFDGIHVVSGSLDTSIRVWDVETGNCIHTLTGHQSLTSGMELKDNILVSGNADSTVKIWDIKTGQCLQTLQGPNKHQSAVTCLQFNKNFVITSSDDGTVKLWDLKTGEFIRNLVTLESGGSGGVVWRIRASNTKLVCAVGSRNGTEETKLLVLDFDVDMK
* hit, by the source's call. Sampled rows, rich in hits. Any-hit rate of the full collection: about 3.4%.

SMILES	GPR151 ag	MITF inh	TEAD-YAP block	FBW7 act
O=C(CCc1ccccc1)Nc1ccc(S(=O)(=O)N2CCC(c3nc4ccccc4[nH]3)CC2)cc1	0	14	32*	0
Cc1cc(N2CCN(c3ncccn3)CC2)nc2ccc(NC(=O)c3cccc(Cl)c3)cc12	0	-2	-5	0
O=C(Nc1cccc2ncccc12)C12CC3CC(CC(C3)C1)C2	1	12	-10	0
O=C(O)CCNc1cc(N2CCCCC2)c2noc3c2c1C(=O)c1ccccc1-3	3	89*	14	0
COc1ccc(S(=O)(=O)N/N=C(/C)c2ccc(Cl)cc2)cc1	0	-7	-6	0
COc1ccc(/C=N/NC(=O)CNC(=O)c2ccccc2F)cc1OC	2	14	-30	0
O=C(COc1ccc(F)cc1)n1cnc2ccccc21	0	-4	5	0
CC(C)(C)N(Cc1ccccc1)C(=O)COC(=O)c1cc(O)c2ccccc2c1O	1	-1	-3	0
O=C(NCCCN1CCCC1=O)c1cc(COc2ccc3ncccc3c2)on1	1	-10	37*	0
O=C(Nc1ccc2c(c1)C(=O)NCCO2)c1ccc(Cl)cc1	0	-16	-77	0
Cc1ccn2cc(-c3ccc(NC(=O)CCc4ccccc4)cc3)nc2n1	-2	-9	-26	0
COc1cc(SC)ccc1C(=O)Nc1nccs1	-1	15	46*	0
COc1ccc(/C=N/NC(=O)c2cc(O)c(O)c(O)c2)cc1Cn1cc([N+](=O)[O-])cn1	2	73*	-4	0
Cc1ccc(C(=O)O/N=C(\N)c2ccccc2)c(Cl)c1	5	4	74*	0
O=C(Cc1ccccc1)Nc1ccnn1C1CCN(Cc2ccccc2OC(F)F)CC1	1	8	6	0
Cn1nc([N+](=O)[O-])c(C(C#N)c2nc3ccccc3o2)c(Cl)c1=O (configuration not stated)	0	5	3	0
O=C(N/N=C/c1ccc(Br)cc1)C1CC(=O)N(c2ccc(F)cc2)C1 (configuration not stated)	0	12	7	0
CN(C)c1ccc(-c2ccc(OC3CCN(c4ncccn4)CC3)cc2)cn1	0	7	48*	0
CC1(C)C(=O)OC(c2ccc(Br)cc2)C2(CCCCC2)C1=O (configuration not stated)	-1	13	2	0
COc1cccc(CNCc2ccncc2)c1	-1	2	6	0
Oc1ccccc1/C=N\Nc1ccccn1	1	82*	-70	-1
CCCNC(=O)c1cccc(Nc2ccc(N3CCOCC3)cc2)n1	1	-2	3	0
CC1=C(C(=O)OC2CCCCC2)C(c2cccnc2)C2=C(CC(c3ccc(Cl)cc3)CC2=O)N1 (configuration not stated)	0	-4	38*	0
O=S1(=O)CCC(N=Cc2cccc(Oc3ccccc3)c2)C1 (configuration not stated)	-1	-9	-4	0
CC(C)(C)C(=O)NCC(c1cccnc1)N1CCN(c2ccccc2F)CC1 (configuration not stated)	0	7	2	1
SMILES	GPR151 ag	MITF inh	TEAD-YAP block	FBW7 act
C=CCOc1ccc(/C=C2\SC(=N)N(c3nccs3)C2=O)cc1OCC	-1	-1	36*	0
CC1CCN(Cc2cc(Cl)c(O)c3ncccc23)CC1	1	98*	85*	0
Cc1ccc(/C=N\NC(=O)c2cc(C)oc2C)cc1	-6	13	-2	0
O=C(c1ccccc1Br)N(Cc1ccc(Cl)cc1)C1CCS(=O)(=O)C1 (configuration not stated)	4	3	0	0
Cc1ccc(/C=N/NC(=O)c2ccncc2)c(O)c1	-1	57*	20	0
CCCOC(=O)C1=C(C)NC(=O)NC1c1ccc(OCCC)cc1 (configuration not stated)	-1	-14	43*	0
O=C1[C@@H]2C[C@H](NCc3ccsc3)CN2C(=O)[C@H]2CCCN12	-1	28	4	0
COc1ccc2oc(C(Cl)(Cl)Cl)cc(=O)c2c1	-1	20	50*	0
CC1C2CC(C(C(Nc3ccccc3)c3ccccc3)C2=O)C1(C)C (configuration not stated)	0	-2	7	0
COc1ccccc1Nc1nc(-c2cc3ccccc3oc2=O)cs1	0	13	43*	1
CN(CCc1ccccc1)C1CCCN(Cc2cccnc2)C1 (configuration not stated)	-1	8	10	0
